Assays:
Experiment in all cases: log2 ratio of Biotin-Ahx-Ub-VS probe labelling (fragment/DMSO); higher = less target engagement (more negative = stronger competition), active = hit call of the paper (q ≤ 0.05, log2 ratio ≤ -1)
Details in all cases: compound concentration: 200 uM; treatment time: 3 h
[1] = molecular target: USP34 (UniProt Q70CQ2)
Outline: (§1)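 Labelled DUBs were enriched with NeutrAvidin, digested with LysC and trypsin, and run by diaPASEF LC-MS/MS. The labelling used Biotin-Ahx-Ub-VS at 0.5 µM final for 1 h on HEK293T lysate (495 µg per sample) previously treated in triplicate with fragment at 200 µM or vehicle for 3 h. Values are average log2 fragment/vehicle ratios by unpaired t-test on global-median-normalised Spectronaut quantities of proteins with ≥2 unique peptides.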

[2] = molecular target: T1, USP36 (UniProt Q9P275)
T1 sequence (whole entry): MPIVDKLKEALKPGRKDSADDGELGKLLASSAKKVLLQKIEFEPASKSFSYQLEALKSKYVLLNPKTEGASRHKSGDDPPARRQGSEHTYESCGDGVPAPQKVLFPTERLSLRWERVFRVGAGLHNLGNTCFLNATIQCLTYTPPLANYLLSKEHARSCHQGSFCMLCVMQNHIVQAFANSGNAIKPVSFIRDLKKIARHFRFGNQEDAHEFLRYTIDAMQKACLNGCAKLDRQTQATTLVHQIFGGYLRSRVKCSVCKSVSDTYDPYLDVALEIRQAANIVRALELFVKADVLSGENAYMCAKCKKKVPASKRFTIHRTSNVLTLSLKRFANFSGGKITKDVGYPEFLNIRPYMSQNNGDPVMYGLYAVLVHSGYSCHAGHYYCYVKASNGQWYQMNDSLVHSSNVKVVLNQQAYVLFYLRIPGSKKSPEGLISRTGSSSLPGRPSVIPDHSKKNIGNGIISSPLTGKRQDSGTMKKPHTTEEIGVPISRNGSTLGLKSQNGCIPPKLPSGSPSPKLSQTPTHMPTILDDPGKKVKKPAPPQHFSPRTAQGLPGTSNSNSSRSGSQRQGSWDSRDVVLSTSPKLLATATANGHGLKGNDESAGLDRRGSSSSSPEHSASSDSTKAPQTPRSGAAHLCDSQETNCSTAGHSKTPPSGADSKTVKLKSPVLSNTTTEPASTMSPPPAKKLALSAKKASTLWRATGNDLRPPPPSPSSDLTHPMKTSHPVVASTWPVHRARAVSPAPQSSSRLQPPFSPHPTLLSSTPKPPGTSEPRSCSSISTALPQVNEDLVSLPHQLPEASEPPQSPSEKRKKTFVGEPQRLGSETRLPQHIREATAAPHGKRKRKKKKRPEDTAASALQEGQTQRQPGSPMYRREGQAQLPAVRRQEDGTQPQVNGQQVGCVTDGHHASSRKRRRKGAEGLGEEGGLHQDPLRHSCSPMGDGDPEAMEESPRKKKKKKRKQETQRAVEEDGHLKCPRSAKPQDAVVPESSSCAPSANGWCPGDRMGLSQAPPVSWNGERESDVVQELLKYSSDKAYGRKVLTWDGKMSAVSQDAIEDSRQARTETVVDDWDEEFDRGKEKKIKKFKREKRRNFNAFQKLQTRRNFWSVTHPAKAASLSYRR
Outline: as §1

[3] = molecular target: T2, USP38 (UniProt Q8NB14)
T2 sequence (whole entry): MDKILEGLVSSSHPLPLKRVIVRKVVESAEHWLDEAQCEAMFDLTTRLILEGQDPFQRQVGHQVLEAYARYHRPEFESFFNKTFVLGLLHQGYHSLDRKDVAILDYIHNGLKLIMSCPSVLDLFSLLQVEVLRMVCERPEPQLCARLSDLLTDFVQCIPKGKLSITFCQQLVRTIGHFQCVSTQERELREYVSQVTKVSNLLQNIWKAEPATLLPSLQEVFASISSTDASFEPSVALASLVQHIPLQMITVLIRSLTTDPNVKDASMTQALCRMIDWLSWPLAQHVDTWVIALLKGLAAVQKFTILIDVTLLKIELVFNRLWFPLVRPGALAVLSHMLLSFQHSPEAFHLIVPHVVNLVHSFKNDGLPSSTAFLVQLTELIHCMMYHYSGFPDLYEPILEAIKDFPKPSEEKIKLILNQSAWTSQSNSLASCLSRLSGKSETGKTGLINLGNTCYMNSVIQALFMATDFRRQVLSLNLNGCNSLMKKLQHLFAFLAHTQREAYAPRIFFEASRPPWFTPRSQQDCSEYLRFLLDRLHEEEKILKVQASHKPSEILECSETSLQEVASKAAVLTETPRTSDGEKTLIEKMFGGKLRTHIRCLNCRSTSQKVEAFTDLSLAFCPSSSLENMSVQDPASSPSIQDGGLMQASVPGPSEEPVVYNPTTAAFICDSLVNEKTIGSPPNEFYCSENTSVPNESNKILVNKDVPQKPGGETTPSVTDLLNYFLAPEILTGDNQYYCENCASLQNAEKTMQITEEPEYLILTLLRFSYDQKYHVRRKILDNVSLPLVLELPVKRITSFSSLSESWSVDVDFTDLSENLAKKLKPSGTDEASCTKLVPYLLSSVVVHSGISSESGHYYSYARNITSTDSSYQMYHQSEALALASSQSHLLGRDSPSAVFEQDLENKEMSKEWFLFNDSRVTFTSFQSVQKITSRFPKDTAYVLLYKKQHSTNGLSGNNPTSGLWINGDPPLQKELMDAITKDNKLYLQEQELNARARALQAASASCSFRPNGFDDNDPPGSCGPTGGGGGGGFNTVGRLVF
Outline: as §1

[4] = molecular target: T3, USP39 (UniProt Q53GS9)
T3 sequence (whole entry): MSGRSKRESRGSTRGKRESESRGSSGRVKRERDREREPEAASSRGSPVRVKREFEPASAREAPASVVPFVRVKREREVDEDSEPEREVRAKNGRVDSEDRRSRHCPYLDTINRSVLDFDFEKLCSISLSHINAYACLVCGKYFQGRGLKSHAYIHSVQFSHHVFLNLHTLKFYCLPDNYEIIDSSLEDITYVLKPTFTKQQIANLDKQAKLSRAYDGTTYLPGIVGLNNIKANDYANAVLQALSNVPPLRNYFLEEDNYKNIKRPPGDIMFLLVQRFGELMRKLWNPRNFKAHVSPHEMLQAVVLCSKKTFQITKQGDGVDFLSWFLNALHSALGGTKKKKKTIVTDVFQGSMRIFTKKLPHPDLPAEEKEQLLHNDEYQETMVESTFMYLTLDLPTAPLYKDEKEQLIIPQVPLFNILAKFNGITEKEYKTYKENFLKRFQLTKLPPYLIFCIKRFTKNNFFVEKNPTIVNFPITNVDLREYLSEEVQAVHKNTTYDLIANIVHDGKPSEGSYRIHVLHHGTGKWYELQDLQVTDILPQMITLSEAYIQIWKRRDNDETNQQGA
Outline: as §1

[5] = molecular target: T4, USP4 (UniProt Q13107)
T4 sequence (whole entry): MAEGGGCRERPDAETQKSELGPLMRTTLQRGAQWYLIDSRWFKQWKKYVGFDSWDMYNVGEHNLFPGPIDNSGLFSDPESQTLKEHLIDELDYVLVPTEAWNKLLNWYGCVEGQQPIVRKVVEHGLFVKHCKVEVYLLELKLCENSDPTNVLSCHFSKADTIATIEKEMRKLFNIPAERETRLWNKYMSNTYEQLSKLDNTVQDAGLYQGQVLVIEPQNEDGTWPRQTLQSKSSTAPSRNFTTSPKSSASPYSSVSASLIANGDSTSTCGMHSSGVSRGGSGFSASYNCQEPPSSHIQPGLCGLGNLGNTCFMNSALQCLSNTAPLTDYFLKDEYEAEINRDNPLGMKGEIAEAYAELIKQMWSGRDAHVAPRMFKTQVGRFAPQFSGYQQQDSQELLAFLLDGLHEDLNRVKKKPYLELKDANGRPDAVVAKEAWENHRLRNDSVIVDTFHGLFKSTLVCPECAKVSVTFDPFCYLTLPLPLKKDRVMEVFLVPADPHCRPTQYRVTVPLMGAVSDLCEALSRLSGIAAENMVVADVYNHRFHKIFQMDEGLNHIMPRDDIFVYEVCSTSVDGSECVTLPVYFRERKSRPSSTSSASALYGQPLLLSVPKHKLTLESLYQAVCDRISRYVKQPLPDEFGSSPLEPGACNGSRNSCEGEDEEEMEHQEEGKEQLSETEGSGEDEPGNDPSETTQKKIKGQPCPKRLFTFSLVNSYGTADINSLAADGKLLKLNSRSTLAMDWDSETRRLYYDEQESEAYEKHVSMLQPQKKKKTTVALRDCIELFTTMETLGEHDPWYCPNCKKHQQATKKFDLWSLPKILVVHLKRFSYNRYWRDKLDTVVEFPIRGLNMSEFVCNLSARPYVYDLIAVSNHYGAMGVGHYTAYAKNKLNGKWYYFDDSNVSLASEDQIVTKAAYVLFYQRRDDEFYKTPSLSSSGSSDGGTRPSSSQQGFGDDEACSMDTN
Outline: as §1

Measured: log2 ratio of Biotin-Ahx-Ub-VS probe labelling

USP34, sequence (Q70CQ2 whole entry, the tested form may be a part): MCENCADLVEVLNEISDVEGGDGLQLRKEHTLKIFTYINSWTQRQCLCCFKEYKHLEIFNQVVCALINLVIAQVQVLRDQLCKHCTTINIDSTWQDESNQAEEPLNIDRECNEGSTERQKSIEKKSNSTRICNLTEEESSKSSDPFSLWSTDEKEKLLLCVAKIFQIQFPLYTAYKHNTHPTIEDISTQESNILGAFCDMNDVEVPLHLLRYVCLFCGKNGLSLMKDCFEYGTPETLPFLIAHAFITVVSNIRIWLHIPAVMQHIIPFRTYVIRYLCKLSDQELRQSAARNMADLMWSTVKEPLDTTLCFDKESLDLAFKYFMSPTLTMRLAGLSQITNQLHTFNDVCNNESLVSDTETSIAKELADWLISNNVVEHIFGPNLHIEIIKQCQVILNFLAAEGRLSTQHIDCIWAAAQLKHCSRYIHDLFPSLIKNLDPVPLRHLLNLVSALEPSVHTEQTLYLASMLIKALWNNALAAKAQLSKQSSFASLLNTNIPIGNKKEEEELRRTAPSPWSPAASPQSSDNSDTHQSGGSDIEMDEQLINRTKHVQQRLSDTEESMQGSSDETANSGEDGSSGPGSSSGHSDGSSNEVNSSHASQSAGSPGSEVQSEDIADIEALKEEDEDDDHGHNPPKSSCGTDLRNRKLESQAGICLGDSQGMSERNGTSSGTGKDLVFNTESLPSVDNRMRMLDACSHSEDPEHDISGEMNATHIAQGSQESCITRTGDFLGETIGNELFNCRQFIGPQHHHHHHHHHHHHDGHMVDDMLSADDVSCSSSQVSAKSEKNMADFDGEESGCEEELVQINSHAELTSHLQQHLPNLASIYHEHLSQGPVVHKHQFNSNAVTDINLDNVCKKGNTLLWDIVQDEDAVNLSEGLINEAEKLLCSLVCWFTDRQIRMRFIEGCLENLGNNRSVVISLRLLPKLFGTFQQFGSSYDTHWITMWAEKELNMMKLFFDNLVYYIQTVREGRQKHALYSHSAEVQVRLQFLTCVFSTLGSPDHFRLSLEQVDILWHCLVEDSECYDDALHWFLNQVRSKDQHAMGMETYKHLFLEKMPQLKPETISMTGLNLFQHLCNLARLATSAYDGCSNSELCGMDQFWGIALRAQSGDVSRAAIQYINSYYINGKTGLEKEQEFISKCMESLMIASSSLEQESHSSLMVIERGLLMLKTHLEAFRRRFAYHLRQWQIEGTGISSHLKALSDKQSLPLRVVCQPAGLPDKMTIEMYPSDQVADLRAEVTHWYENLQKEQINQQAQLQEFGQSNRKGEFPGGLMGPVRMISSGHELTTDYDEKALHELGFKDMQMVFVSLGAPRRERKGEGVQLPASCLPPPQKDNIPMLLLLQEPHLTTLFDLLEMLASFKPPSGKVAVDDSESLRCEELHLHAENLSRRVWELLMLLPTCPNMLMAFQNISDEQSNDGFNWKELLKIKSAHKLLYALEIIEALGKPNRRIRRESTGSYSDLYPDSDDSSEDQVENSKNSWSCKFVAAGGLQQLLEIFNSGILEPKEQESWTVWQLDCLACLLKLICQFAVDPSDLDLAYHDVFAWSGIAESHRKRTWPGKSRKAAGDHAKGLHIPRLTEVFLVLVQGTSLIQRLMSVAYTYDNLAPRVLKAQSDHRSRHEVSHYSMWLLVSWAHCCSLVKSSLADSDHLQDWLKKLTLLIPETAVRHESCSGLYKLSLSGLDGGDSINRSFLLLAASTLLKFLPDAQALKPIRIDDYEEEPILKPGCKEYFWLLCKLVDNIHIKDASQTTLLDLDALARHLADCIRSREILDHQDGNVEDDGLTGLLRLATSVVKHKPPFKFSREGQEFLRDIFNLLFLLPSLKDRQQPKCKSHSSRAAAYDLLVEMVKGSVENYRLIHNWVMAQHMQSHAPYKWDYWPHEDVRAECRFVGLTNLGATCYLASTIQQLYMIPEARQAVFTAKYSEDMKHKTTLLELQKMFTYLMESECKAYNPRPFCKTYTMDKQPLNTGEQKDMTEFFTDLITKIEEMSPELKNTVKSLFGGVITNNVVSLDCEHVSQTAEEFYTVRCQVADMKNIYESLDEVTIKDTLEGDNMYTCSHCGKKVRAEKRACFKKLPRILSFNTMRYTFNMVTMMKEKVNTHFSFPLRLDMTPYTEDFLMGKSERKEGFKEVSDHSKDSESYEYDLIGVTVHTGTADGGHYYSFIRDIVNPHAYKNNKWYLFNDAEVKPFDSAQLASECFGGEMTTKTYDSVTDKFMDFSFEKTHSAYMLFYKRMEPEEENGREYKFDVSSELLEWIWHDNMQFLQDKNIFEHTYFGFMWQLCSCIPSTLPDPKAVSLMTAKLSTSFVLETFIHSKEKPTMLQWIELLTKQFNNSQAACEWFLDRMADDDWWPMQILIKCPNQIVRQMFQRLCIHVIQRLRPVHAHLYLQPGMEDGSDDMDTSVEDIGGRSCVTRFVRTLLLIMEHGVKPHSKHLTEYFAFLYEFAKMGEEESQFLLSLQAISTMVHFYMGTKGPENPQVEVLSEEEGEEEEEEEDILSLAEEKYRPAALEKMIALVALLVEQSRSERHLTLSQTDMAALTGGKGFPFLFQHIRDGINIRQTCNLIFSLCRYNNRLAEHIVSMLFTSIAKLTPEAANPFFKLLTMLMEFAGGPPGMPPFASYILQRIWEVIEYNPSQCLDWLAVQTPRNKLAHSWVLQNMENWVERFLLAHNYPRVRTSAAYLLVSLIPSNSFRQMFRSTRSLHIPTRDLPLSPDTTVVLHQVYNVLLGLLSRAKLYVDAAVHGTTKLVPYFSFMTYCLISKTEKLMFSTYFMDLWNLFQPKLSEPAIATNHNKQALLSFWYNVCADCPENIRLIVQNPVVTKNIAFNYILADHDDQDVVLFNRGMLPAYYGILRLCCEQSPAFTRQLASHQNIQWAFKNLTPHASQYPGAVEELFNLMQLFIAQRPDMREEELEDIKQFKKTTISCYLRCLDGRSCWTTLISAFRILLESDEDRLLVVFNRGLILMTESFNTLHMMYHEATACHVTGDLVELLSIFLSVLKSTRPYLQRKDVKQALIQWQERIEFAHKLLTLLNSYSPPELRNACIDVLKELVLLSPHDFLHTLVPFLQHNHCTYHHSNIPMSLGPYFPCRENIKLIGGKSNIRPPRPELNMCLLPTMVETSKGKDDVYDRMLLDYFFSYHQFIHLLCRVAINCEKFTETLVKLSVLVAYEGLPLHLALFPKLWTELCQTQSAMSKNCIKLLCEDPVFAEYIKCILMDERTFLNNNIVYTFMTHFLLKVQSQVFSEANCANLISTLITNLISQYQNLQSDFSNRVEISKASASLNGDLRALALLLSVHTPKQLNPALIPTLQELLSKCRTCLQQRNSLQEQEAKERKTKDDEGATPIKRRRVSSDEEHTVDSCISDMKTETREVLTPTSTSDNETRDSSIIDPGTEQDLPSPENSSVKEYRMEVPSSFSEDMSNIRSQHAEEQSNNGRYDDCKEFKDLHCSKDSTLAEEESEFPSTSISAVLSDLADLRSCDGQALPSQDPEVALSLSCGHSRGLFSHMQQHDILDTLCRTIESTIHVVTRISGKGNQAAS

O=C(CCl)NCc1noc(C2CC2)n1
inactive: [1] -0.18 | [2] -0.144 | [3] -0.0158 | [4] 0.182 | [5] 0.00316
